This is a sample that favours compounds with a hit; in the whole collection about 7.3% have one here.
HEK293 viab = counter-screen for SNCA expression inhibitors: cell viability | AID 1671193 | HEK-293-SNCA-luc viability, GF-AFC fluorescence, 24 h | Potency, µM (highest dose often 57.1 µM), for the others: at the highest dose activity change, negative = cytotoxicity, hits mostly cytotoxic | 150,000 compounds, 0.12% hits;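 note: potency is the fitted concentration of half-maximal effect; 0% = DMSO-treated cells and -100% = medium-only wells without cells; nearly all actives have a fitted effect of over 30% in size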
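Cytotoxicity counterscreen: after 24 h compound treatment of genome-edited SNCA-luciferase HEK-293 cells, live-cell protease substrate GF-AFC read by fluorescence after 30 min; activity scaled between DMSO (0%) and medium-only (-100%), curves Hill-fitted.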
HEK cytotox = kills HEK 293 cells; HEK 293 viability, ATP luminescence (CellTiter-Glo), 48-72 h; 94,000 compounds, 6.6% hits; Potency, µM (doses to about 115 µM), for inactives: top-dose activity change, negative = cytotoxicity, usual class: inhibitors; note: potency is the fitted concentration of half-maximal effect; nearly all actives have a fitted effect of over 60% in size
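HEK 293 cells seeded at 250 cells/well were exposed to compound for 48 or 72 hr at 37 degree Celsius. Viability taken as ATP content by CellTiter-Glo luminescence.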
FLuc inh = Photinus pyralis luciferase inhibition. purified P. pyralis luciferase, luminescence, biochemical. AID 1347043. P08659. 76,000 compounds, 2.5% hits. Potency, µM (titrated, usually from 115 µM), most hits filed as inhibitors; note: potency is the fitted concentration of half-maximal effect; nearly all actives have a fitted effect of over 65% in size
Target sequence (P08659 whole entry, looked up): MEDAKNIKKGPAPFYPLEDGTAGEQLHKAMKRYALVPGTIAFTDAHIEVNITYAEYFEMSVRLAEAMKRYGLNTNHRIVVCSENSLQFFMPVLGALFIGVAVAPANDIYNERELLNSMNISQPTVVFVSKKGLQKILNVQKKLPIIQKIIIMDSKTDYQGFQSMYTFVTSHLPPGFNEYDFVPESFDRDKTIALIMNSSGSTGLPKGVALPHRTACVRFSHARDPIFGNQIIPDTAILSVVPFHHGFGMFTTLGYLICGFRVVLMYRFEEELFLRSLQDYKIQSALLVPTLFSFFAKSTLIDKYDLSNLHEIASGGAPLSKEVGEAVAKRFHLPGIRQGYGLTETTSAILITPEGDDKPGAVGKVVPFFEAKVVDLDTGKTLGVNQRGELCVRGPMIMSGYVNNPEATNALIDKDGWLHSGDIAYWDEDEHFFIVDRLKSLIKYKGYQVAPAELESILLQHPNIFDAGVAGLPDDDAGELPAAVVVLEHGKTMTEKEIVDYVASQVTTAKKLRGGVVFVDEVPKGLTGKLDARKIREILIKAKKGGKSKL
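Purified 10nM P. pyralis luciferase with 10uM D-luciferin and 10uM ATP in 50mM Tris acetate pH 7.5, 10mM Mg acetate, 0.01% Tween-20, 0.05% BSA. qHTS titration; luminescence read by CCD imager.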
IP6K1 inh = blocks human inositol hexakisphosphate kinase 1 | IP6K1 kinase, ADP-Glo luminescence, 2 h; stronger effect = lower value | activity change, % (series mostly up to about 58 µM) | 140,000 compounds, 0.81% hits | AID 1645851; in the data active = activity change below about -25%
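ADP-Glo luminescence measures ADP made by human IP6K1 during a 2 h RT reaction with ATP/IP6 (mix at 1.3 mM/130 uM); top library doses 57.5 and 19.1 uM final.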
3T3 cytotox = kills NIH 3T3 cells | NIH 3T3 viability, CellTiter-Glo ATP luminescence, 48-72 h | Potency, µM (titrated, usually from 96.7 µM), inactives show at the highest dose activity change, negative = cytotoxicity, hits mostly inhibitors | 94,000 compounds, 4.3% hits; note: potency is the fitted concentration of half-maximal effect; nearly all actives have a fitted effect of over 55% in size
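Cells were seeded at 400 per well, treated with pin-transferred compound, and kept 48 or 72 hr at 37 °C before CellTiter-Glo addition and luminescence imaging of cellular ATP.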
SNCA expr inhib = SNCA gene expression inhibition | HEK-293 SNCA-luciferase knock-in, luminescence, 24 h | Potency, µM (titrated, usually from 57.2 µM), inactives show at the top dose activity change, negative = inhibition, actives largely listed as inhibitors | 140,000 compounds, 0.17% hits;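 note: potency is the fitted concentration of half-maximal effect; plate controls were DMSO cells for no effect and cell-free wells for full effect; nearly all actives have a fitted effect of over 45% in size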
Starred values were filed as active, the others as inactive; [ ] = dose if it differs, or a comment. Unless noted, calls come from the whole dose curve; as a rule, active = well fitted curve in the direction sought with a large enough effect; inconclusive = small, poorly fitted or top-dose-only effect, or another doubt; inactive = no such curve, though single readings can be large; an effect the other way counts as inactive or inconclusive. Unless noted, % is set by controls: 0 for no effect and ±100 for the full control effect.

`COc1ccc(-c2ccc3onc(C)c3n2)cc1OC` gave HEK293 viab 0.0%[87.6 µM], HEK cytotox inconclusive, FLuc inh inactive, IP6K1 inh -18.3, 3T3 cytotox 39.8µM* and SNCA expr inhib 97.6%[87.6 µM].
C[S+](=O)([O-])N1CCC(Cn2ccc3c(N4CCOCC4)nc(-c4cccnc4)cc32)CC1 was read as HEK293 viab 0.8%, HEK cytotox -18.1%, FLuc inh inactive, IP6K1 inh 16.6, 3T3 cytotox 7.08µM* and SNCA expr inhib -7.2%.
Cc1ocnc1C(=O)N(C)CC1CCCN(CCc2ccc(Cl)cc2)C1 (centres undefined) was read as HEK293 viab 2.6%, HEK cytotox inconclusive, FLuc inh inactive, IP6K1 inh 11.7, 3T3 cytotox -25.9% and SNCA expr inhib 9.7%.
O=C(NC1CC1)c1ccc(Cn2ccn3nc4c(c3c2=O)CCCC4)cc1 was read as HEK293 viab -12.8%, HEK cytotox inconclusive, FLuc inh inactive, IP6K1 inh -0.1, 3T3 cytotox inconclusive and SNCA expr inhib 39.3%.
Cn1ncc2c(C(=O)NCc3cccc(F)c3)cc(-c3ccc(Cl)cc3)nc21 was read as HEK293 viab -12.6%, HEK cytotox 44.7µM*, IP6K1 inh -5.6, 3T3 cytotox inconclusive and SNCA expr inhib -29.6%.
O=C(NCc1ccccc1)C1CCCN(C2CCN(C(=O)c3ccoc3)CC2)C1 (centres undefined) was read as HEK293 viab 5.7%, HEK cytotox -8.3%, FLuc inh inactive, IP6K1 inh 4.6, 3T3 cytotox -12.2% and SNCA expr inhib 4.3%.
For Cc1cccc(-c2noc([C@@H]3Cc4nc[nH]c4CN3C(=O)c3ccc(F)cc3)n2)c1 the results were HEK293 viab -8.2%[87.6 µM], HEK cytotox inconclusive, FLuc inh inactive, IP6K1 inh -13.9, 3T3 cytotox inconclusive and SNCA expr inhib inconclusive.
For c1ccc(-c2noc(Nc3ccc4c(c3)OCCO4)n2)cc1 the results were HEK293 viab -3.2%, HEK cytotox 39.8µM*, FLuc inh 22.4µM*, IP6K1 inh -0.4, 3T3 cytotox inconclusive and SNCA expr inhib 151.8%.
COC(=O)CNC(=O)C1CCN(c2nccc(Nc3ccc(C)cc3)n2)CC1 was read as HEK293 viab 7.4%[12.5 µM], HEK cytotox inactive, IP6K1 inh -11.4, 3T3 cytotox -13.6% and SNCA expr inhib 9.8%.
Screening O=C(NCc1ccc(F)cc1)c1cn2cc(-c3ccc(C(F)(F)F)cc3)sc2n1 returned HEK293 viab inconclusive, HEK cytotox 50.1µM*, IP6K1 inh -7.9, 3T3 cytotox inconclusive and SNCA expr inhib -11.9%.
For Cc1ccc(CN2CCCCCCNC(=O)CC2c2ccccc2)o1 (centres undefined) the results were HEK293 viab -8.5%, HEK cytotox inconclusive, FLuc inh inactive, IP6K1 inh 11.2, 3T3 cytotox inconclusive and SNCA expr inhib 4.0%.
Screening CSc1ccc(-c2noc(-c3nnn4c3COC(c3ccc(F)cc3)C4)n2)cc1 (centres undefined) returned HEK293 viab -0.3%, HEK cytotox 5.7%, FLuc inh inactive, IP6K1 inh 8.3, 3T3 cytotox inactive and SNCA expr inhib 18.3%.
Screening Cc1ccsc1C(=O)N1CCC(N2C(=O)CCC2C(=O)NCc2cccnc2)CC1 (centres undefined) returned HEK293 viab 0.9%, HEK cytotox -14.9%, IP6K1 inh 9.6, 3T3 cytotox -7.7% and SNCA expr inhib 9.9%.
For CCc1ccccc1S(=O)(=O)N1C[C@@H](F)C[C@H]1C(=O)N1CCc2ccccc2C1 the results were HEK293 viab -19.9%, HEK cytotox inconclusive, FLuc inh inactive, IP6K1 inh 0.0, 3T3 cytotox 31.6µM* and SNCA expr inhib -7.1%.
Cc1ccc(C(=O)N2CCCC3(CCNCC3)CC2)c2ccccc12 was read as HEK293 viab -15.0%, HEK cytotox -13.6%, FLuc inh inactive, IP6K1 inh 11.4, 3T3 cytotox inactive and SNCA expr inhib 3.5%.
For COc1ccc(-c2noc(Nc3ccc(OC)cc3OC)n2)cc1 the results were HEK293 viab -6.5%, HEK cytotox inconclusive, FLuc inh 25.1µM*, IP6K1 inh 1.7, 3T3 cytotox -29.4% and SNCA expr inhib 91.8%.
Screening COc1ccc(-c2cnc3[nH]cc(CC(=O)Nc4ccc(C(F)(F)F)cc4)c3c2)cc1 returned HEK293 viab -7.0%[87.6 µM], HEK cytotox inconclusive, FLuc inh inactive, IP6K1 inh -15.2, 3T3 cytotox 44.7µM* and SNCA expr inhib -21.8%[87.6 µM].
Cc1ccccc1C(=O)N1CCC2(CC1)Cc1ccccc1NC2=O was read as HEK293 viab -10.7%, HEK cytotox 35.5µM*, FLuc inh inactive, IP6K1 inh -2.3, 3T3 cytotox inconclusive and SNCA expr inhib 8.3%.
Screening Cc1cc(CNC(=O)c2cc(C(C)C)nn2C)c2[nH]c(C)c(C)c2c1 returned HEK293 viab -14.9%, HEK cytotox 39.8µM*, FLuc inh inactive, IP6K1 inh 11.3, 3T3 cytotox inconclusive and SNCA expr inhib -16.2%.
CCCNC(=O)N1CCC(Oc2ccccc2-c2nc(-c3ccncc3)no2)C1 (centres undefined) was read as HEK293 viab -9.6%, HEK cytotox -20.7%, FLuc inh inactive, IP6K1 inh -4.4, 3T3 cytotox inconclusive and SNCA expr inhib 38.7%.
For COc1ccc(CC(=O)N2CCC(N3C(=O)c4c(c(C)nn4-c4ccccc4)C3C3CC3)C2)cc1 (centres undefined) the results were HEK cytotox inconclusive, IP6K1 inh 8.1 and 3T3 cytotox inconclusive.
For COc1ccc(OC)c(CN2CCNc3cnc(-c4ccccc4)cc3C2)c1 the results were HEK293 viab inconclusive, HEK cytotox 56.2µM*, FLuc inh inactive, IP6K1 inh -14.0, 3T3 cytotox 89.1µM* and SNCA expr inhib inconclusive.
For CC1(C)C(=O)N(Cc2ccccc2)[C@H]2CN(CC3CCOCC3)C[C@H]2[S+]1(=O)[O-] the results were HEK293 viab 2.9%[87.6 µM], HEK cytotox -1.4%[172 µM], FLuc inh inactive, IP6K1 inh 13.1, 3T3 cytotox inconclusive and SNCA expr inhib -5.8%[87.6 µM].
Cn1cccc1C(=O)N1CCCC(n2cc(-c3nc(-c4ccccc4)no3)nn2)C1 (centres undefined) was read as HEK293 viab -2.3%, HEK cytotox inconclusive, FLuc inh 79.4µM*, IP6K1 inh 2.6, 3T3 cytotox inconclusive and SNCA expr inhib 104.3%.

Bioassay records (PubChem BioAssay)
